Experimental data: PubChem BioAssay (NCATS)
Inconclusive results are not listed. Where a call stands in place of a potency, no number is given. Calls of active or inactive are those of the source. Calls follow the shape of the dose curve; as a rule, active = well fitted curve in the direction sought with a large enough effect; inconclusive = small, poorly fitted or top-dose-only effect, or another doubt; inactive = no such curve, though single readings can be large; an effect the other way counts as inactive or inconclusive.

Columns and labels:
NIH3T3 = experiment: qHTS assay to identify novel small-molecules to repurpose for Merkel cell carcinoma treatment (AID 1296009); settings: MCC and control cell lines, CellTiter-Glo viability, 72 h; series mostly up to 44.8 µM; also: nearly all actives have a fitted effect of over 60% in size
In short: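 Cell viability measured by CellTiter-Glo following 72 hr compound treatment at 37 degree celsius, with NPC and MIPE libraries tested in 8- and 11-point concentration series.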

C33A = experiment: Primary qHTS to identify gynecologic anti-cancer compounds using libraries of approved drugs and bioactive compounds (AID 1345084); settings: Gynecologic cancer cell panel viability, ATPlite luminescence, 48 h; series mostly up to 57.5 µM; also: nearly all actives have a fitted effect of over 55% in size; also: potency is read from the fitted curve at half-maximal effect
In short: (§1)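 Five-concentration response, 48 h; readout is ATP-driven luciferase luminescence.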

CAOV3 = experiment: as above; settings: Gynecologic cancer cell panel viability, ATPlite luminescence, 48 h; series mostly up to 57.5 µM
In short: as §1

CASKI = experiment: as above; settings: Gynecologic cancer cell panel viability, ATPlite luminescence, 48 h; series mostly up to 57.5 µM
In short: as §1

Es-2 = experiment: as above; settings: Gynecologic cancer cell panel viability, ATPlite luminescence, 48 h; series mostly up to 57.5 µM
In short: as §1

HeLa = experiment: as above; settings: Gynecologic cancer cell panel viability, ATPlite luminescence, 48 h; series mostly up to 57.5 µM
In short: as §1

Hek293T = experiment: as above; settings: Gynecologic cancer cell panel viability, ATPlite luminescence, 48 h, control line for the selectivity index; series mostly up to 57.5 µM
In short: as §1

JEG-3 = experiment: as above; settings: Gynecologic cancer cell panel viability, ATPlite luminescence, 48 h; series mostly up to 57.5 µM
In short: as §1

OV90 = experiment: as above; settings: Gynecologic cancer cell panel viability, ATPlite luminescence, 48 h; series mostly up to 57.5 µM
In short: as §1

PA-1 = experiment: as above; settings: Gynecologic cancer cell panel viability, ATPlite luminescence, 48 h; series mostly up to 57.5 µM
In short: as §1

SKOV3 = experiment: as above; settings: Gynecologic cancer cell panel viability, ATPlite luminescence, 48 h; series mostly up to 57.5 µM
In short: as §1

Tov-21-G = experiment: as above; settings: Gynecologic cancer cell panel viability, ATPlite luminescence, 48 h; series mostly up to 57.5 µM
In short: as §1

Tov112D = experiment: as above; settings: Gynecologic cancer cell panel viability, ATPlite luminescence, 48 h; series mostly up to 57.5 µM
In short: as §1

SMILES | Potency (NIH3T3) | Potency (C33A) | Potency (CAOV3) | Potency (CASKI) | Potency (Es-2) | Potency (HeLa) | Potency (Hek293T) | Potency (JEG-3) | Potency (OV90) | Potency (PA-1) | Potency (SKOV3) | Potency (Tov-21-G) | Potency (Tov112D)
O=C(Nc1ccccc1C(=O)Nc1ccc(CCO)cc1)c1ccc([N+](=O)[O-])cc1 | inactive | inactive | inactive | inactive | inactive | inactive | inactive | inactive | inactive | inactive | inactive | inactive | inactive
Cc1cc(NC(=O)NCCN2CCC(O)(Cc3ccccc3)CC2)c2ccccc2n1 | inactive | inactive | inactive | inactive | inactive | inactive | inactive | inactive | inactive | inactive | inactive | inactive | inactive
O=C(NCCN1CCC(n2c(=O)[nH]c3ccccc32)CC1)c1cc2cc(F)ccc2[nH]1 | inactive | inactive | inactive | inactive | inactive | inactive | inactive | inactive | inactive | inactive | inactive | inactive | inactive
COc1cc(C(C)=O)c(OC)c2c1OC(C)(C)C=C2 | inactive | inactive | inactive | inactive | inactive | inactive | inactive | inactive | inactive | inactive | inactive | inactive | inactive
CCc1c(Cl)c(O)c(Cl)c(O)c1C(=O)O[C@H]1[C@H](O)[C@H](OC)[C@H](OC/C2=C\C=C\C[C@H](O)/C(C)=C\[C@H](CC)[C@@H](O[C@@H]3OC(C)(C)[C@@H](OC(=O)C(C)C)[C@H](O)[C@@H]3O)/C(C)=C/C(C)=C/C[C@@H]([C@@H](C)O)OC2=O)O[C@@H]1C | inactive | inactive | inactive | inactive | inactive | inactive | inactive | inactive | inactive | inactive | inactive | inactive | inactive
C[C@@]12C(=O)N(c3ccc(C(=O)Nc4cccc5cccnc45)cc3)C(=O)[C@@H]1[C@@H]1C=C[C@H]2C1 | inactive | inactive | inactive | inactive | inactive | inactive | inactive | inactive | inactive | inactive | inactive | inactive | –
COc1ccc(CCN(C)CCCOc2nsc(-c3ccccc3)n2)cc1OC | inactive | inactive | inactive | inactive | inactive | inactive | inactive | inactive | inactive | inactive | inactive | inactive | inactive
C=C1C(=O)OC2C1CCC1(C)C(O)CC=C(C)C21 (stereo unspecified) | inactive | inactive | inactive | inactive | inactive | inactive | inactive | inactive | inactive | inactive | inactive | – | inactive
CCN1C(C)(C)CC(Oc2ccc(C(=O)Nc3ccc(NC(=O)Nc4cc(C(C)(C)C)on4)cc3)nc2)CC1(C)C | inactive | inactive | inactive | inactive | inactive | inactive | inactive | inactive | inactive | inactive | – | inactive | inactive
COC(=O)c1cc(Br)cnc1N1CCC(NC2CCCCC2)C(O)C1 (stereo unspecified) | inactive | inactive | inactive | inactive | inactive | inactive | inactive | inactive | inactive | inactive | – | inactive | inactive
CCC(C)C(=O)O[C@H]1[C@@H](OC(=O)c2ccoc2)C[C@](C)(O)[C@]23OC(C)(C)[C@H](C[C@H](OC(=O)c4ccoc4)[C@]12COC(C)=O)[C@H]3OC(C)=O (stereo partly specified) | inactive | inactive | inactive | inactive | inactive | inactive | inactive | inactive | inactive | inactive | inactive | inactive | inactive
CNCCC(c1cccs1)c1ccc(O)c2ccccc12 (stereo unspecified) | inactive | inactive | inactive | inactive | inactive | inactive | inactive | – | – | inactive | – | inactive | inactive
COc1cc(/C=C2\CC[C@H]3COC[C@@H](c4cc(F)c(F)c(F)c4)N3C2=O)ccc1-n1cnc(C)c1 | inactive | inactive | inactive | inactive | inactive | inactive | inactive | inactive | inactive | inactive | – | inactive | inactive
CCn1c(=O)n([C@H]2CCCN(c3nccc(-c4cc5ccccc5o4)n3)C2)c2ccccc21 | inactive | inactive | inactive | inactive | inactive | inactive | inactive | inactive | inactive | inactive | – | inactive | inactive
COC(=O)c1ccc2c(c1)[nH]c1ncnc(NCCCN3CCCCC3)c12 | inactive | inactive | inactive | inactive | inactive | inactive | inactive | inactive | inactive | – | inactive | inactive | inactive
CC(C)(O)C1CC(=O)C2(C)C(CCC3(C)C(c4ccoc4)OC(=O)C4OC432)C12CCC(=O)OC2 (stereo unspecified) | inactive | inactive | inactive | inactive | inactive | inactive | inactive | – | inactive | – | inactive | inactive | inactive

SMILES | Potency (NIH3T3) | Potency (C33A) | Potency (CAOV3) | Potency (CASKI) | Potency (Es-2) | Potency (HeLa) | Potency (Hek293T) | Potency (JEG-3) | Potency (OV90) | Potency (PA-1) | Potency (SKOV3) | Potency (Tov-21-G) | Potency (Tov112D)
Cc1cc(F)ccc1[C@H]1C[C@@H](N2CCN3C(=O)CC[C@H]3C2)CCN1C(=O)N(C)[C@H](C)c1cc(C(F)(F)F)cc(C(F)(F)F)c1 | inactive | inactive | inactive | inactive | inactive | inactive | – | inactive | inactive | inactive | – | inactive | inactive
CC(=O)OCC(=O)[C@@]12O[C@@H]1C[C@H]1[C@@H]3CC=C4C[C@@H](O)CC[C@]4(C)[C@H]3CC[C@@]12C | inactive | inactive | inactive | inactive | inactive | inactive | inactive | inactive | inactive | inactive | inactive | inactive | inactive
CC[C@@H]1C[C@]1(NC(=O)[C@@H]1C[C@@H]2CN1C(=O)[C@H](C(C)(C)C)NC(=O)OCC(C)(C)CCCCc1cccc3c1CN(C3)C(=O)O2)C(=O)NS(=O)(=O)C1CC1 | inactive | inactive | inactive | inactive | inactive | inactive | inactive | – | inactive | inactive | inactive | inactive | inactive
Cc1cc(OCCCS(C)(=O)=O)cc(C)c1-c1cccc(COc2ccc3c(c2)OCC3CC(=O)O)c1 (stereo unspecified) | inactive | inactive | inactive | inactive | inactive | inactive | inactive | inactive | inactive | – | inactive | inactive | inactive
CC1=C2C[C@@]3(C)C(CCC[C@@H]3C)C(O)C2OC1=O (stereo partly specified) | inactive | inactive | inactive | inactive | inactive | inactive | inactive | inactive | inactive | inactive | inactive | inactive | inactive
C=C1CC[C@@H]2[C@](C)(CO)[C@H](O)CC[C@@]2(C)[C@@H]1CC(O)C1=CCOC1=O (stereo partly specified) | inactive | inactive | inactive | inactive | inactive | inactive | inactive | inactive | inactive | inactive | – | inactive | inactive
COc1cc2ncnc(Nc3ccc(F)c(Cl)c3)c2cc1O | inactive | inactive | inactive | inactive | inactive | inactive | inactive | inactive | – | inactive | inactive | inactive | inactive
CC1OC(=O)C[C@@H]2C(C(=O)O)=CO[C@@H](O[C@H]3O[C@H](CO)[C@@H](O)[C@H](O)[C@H]3O)[C@H]12 (stereo partly specified) | inactive | inactive | inactive | inactive | inactive | inactive | inactive | inactive | inactive | inactive | – | inactive | inactive
C=C(COC(=O)C(O)C(O)CN)C12OC1C1(C)C(=CC2=O)C(O)C(O)CC1C (stereo unspecified) | inactive | inactive | inactive | inactive | inactive | inactive | inactive | inactive | inactive | inactive | inactive | inactive | inactive
CC(=O)C1=C(O)C=C2Oc3c(C(C)=O)c(O)c(C)c(O)c3[C@]2(C)C1=O | inactive | inactive | inactive | inactive | inactive | inactive | inactive | inactive | inactive | inactive | inactive | inactive | inactive
COc1cc2c(cc1OCCCN1CCCC1)N=C(N)C21CCC1 | inactive | inactive | inactive | inactive | inactive | inactive | inactive | inactive | inactive | inactive | inactive | inactive | inactive
COC(=O)CC(O)CC(O)/C=C/c1c(C)ccc2c1C(OC(C)=O)CC(C)C2 (stereo unspecified) | inactive | inactive | inactive | inactive | inactive | – | inactive | inactive | – | – | inactive | inactive | –
Cn1cc(C2=C(c3coc4ccccc34)C(=O)NC2=O)c2cc(Br)ccc21 | inactive | inactive | inactive | inactive | inactive | inactive | inactive | – | inactive | inactive | inactive | inactive | inactive
COc1cc2ncc(-c3ccccc3)nc2cc1OC | inactive | inactive | inactive | inactive | inactive | 3.55 µM (active) | inactive | inactive | inactive | – | – | – | inactive
CCCn1cc2c(nc(NC(=O)Nc3ccc(OC)cc3)n3nc(-c4ccco4)nc23)n1 | inactive | inactive | inactive | inactive | inactive | inactive | inactive | inactive | inactive | inactive | – | inactive | inactive
CN(C)C(CCOc1cccc2ccccc12)c1ccccc1 (stereo unspecified) | inactive | inactive | inactive | inactive | inactive | inactive | inactive | inactive | – | inactive | – | inactive | inactive
